Compound activity: PubChem, National Center for Advancing Translational Sciences (NCATS)
Shown are actives, neighbours in structure and some others; about 19% of the full set was active somewhere.
TDP1 cell CPT: growth inhibition of DT40 Tdp1-/-;hTDP1 cells with camptothecin (screen for TDP1 inhibitors). Potency, µM (titrated, usually from 46.2 µM), for inactives: top-dose activity change, negative = growth inhibition, actives largely listed as inhibitors. chicken DT40 Tdp1-/-;hTDP1 cells + 20 nM CPT, ATP luminescence, 48 h. AID 686979. 420,000 compounds, 12% hits; also: potency is read from the fitted curve at half-maximal effect; nearly all actives have a fitted effect of over 55% in size
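Cell growth measured by CellTiter-Glo luminescence after a minimum 48 h, 37 C compound exposure with 20 nM CPT in Tdp1-knockout DT40 cells stably expressing hTDP1, seeded 400/well; qHTS titration format.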
HT1080NT lethal: kills 2HG-producing HT-1080-NT fibrosarcoma cells; 360,000 compounds, 1.6% hits; Potency, µM (series often up to 46.1 µM), inactives show at the highest dose activity, negative = less viability, actives largely listed as cytotoxic; AID 686970; HT-1080-NT fibrosarcoma viability, CellTiter-Glo ATP luminescence, 48 h;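 also: NT is the 2HG producing partner of a matched IDH1 knockdown line; potency is read from the fitted curve at half-maximal effect; 0% = DMSO-treated cells and -100% = media-only wells without cells; nearly all actives have a fitted effect of over 55% in size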
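Luminescent CellTiter-Glo readout after 48 hours of compound exposure at 37 degrees C defined viability of HT-1080-NT cells. Activity was normalized to DMSO wells and cell-free media wells; concentration-response curves were fitted and assigned curve classes.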
IL-1B inflam inh: inhibitors of inflammasome signaling (IL-1 beta secretion) | THP-1 LPS/ATP IL-1B secretion, AlphaLISA, 16 h; hits give low values | activity change, % at 57.5 µM | 360,000 compounds, 4.7% hits | AID 743279; in the data active = activity change below about -50%; inconclusive = mostly about -30% to -49%
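THP-1 cells pretreated 1 hr with compounds (up to 57.5 uM final), then stimulated with LPS (250 ng/mL final) plus ATP (1.25 mM final); secreted IL-1B measured by AlphaLISA after 16 hr, decreased signal indicating inhibition.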
TDP1 cell noCPT: qHTS for Inhibitors of human tyrosyl-DNA phosphodiesterase 1 (TDP1): qHTS in cells in absence of CPT | DT40 Tdp1-/- hTDP1 cells, no CPT, ATP luminescence, 48 h | Potency, µM (doses to about 46.2 µM), for the others: at the highest dose activity change, negative = growth inhibition, actives largely listed as inhibitors | 420,000 compounds, 15% hits | AID 686978, 2013; also: potency is read from the fitted curve at half-maximal effect; nearly all actives have a fitted effect of over 55% in size
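Camptothecin absent (DMSO only). Human TDP1-complemented DT40 knockout cells, 400 cells/well, 37 °C for minimum 48 hr; ATP measured via CellTiter-Glo, 30 min dark incubation, luminescence.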
HT1080 IDH1KD tx: kills HT-1080 cells with IDH1 knockdown; HT-1080 IDH1 knockdown viability, ATP luminescence, 48 h; Potency, µM (doses to about 46.1 µM), for the others: at the top dose activity, negative = toxicity, hits mostly cytotoxic; 360,000 compounds, 2% hits; AID 686971;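 also: potency is read from the fitted curve at half-maximal effect; 0% = DMSO wells and -100% = cell-free medium wells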
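IDH1KD HT-1080 cells, 750/well, RPMI + 5% FBS; compound pinned after 2 h settling; 48 h, 37 °C; CellTiter-Glo luminescence; % activity normalised to DMSO and no-cell wells; curves fitted, classed by r2 and efficacy.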
Active calls of the source: *; ? = inconclusive; . = no result shown; [ ] = dose if it differs, or a comment. Unless noted, calls follow the shape of the dose curve; as a rule, active = well fitted curve in the direction sought with a large enough effect; inconclusive = small, poorly fitted or top-dose-only effect, or another doubt; inactive = no such curve, though single readings can be large; an effect the other way counts as inactive or inconclusive. Unless noted, % is scaled to controls: 0 for no effect and ±100 for the full control effect.

SMILES | TDP1 cell CPT | HT1080NT lethal | IL-1B inflam inh | TDP1 cell noCPT | HT1080 IDH1KD tx
CN(C)/C=C/C(=O)/C=C/c1ccc(Cl)cc1 | -1.6% | 11.6µM* | -100.2* | ? | ?
Cc1ccc([N+](=O)[O-])cc1-c1ccc(/C=C(\C#N)c2[nH]nc(N)c2C#N)o1 | ? | ? | ? | 13µM* | 16.4µM*
CN(C)S(=O)(=O)c1cc(NC(=O)CN2CCN(c3ccccc3F)CC2)ccc1Cl | ? | 3.1% | 0.0 | 20.6µM* | -4.5%
COCCNc1nc(NCc2ccc(C)cc2C)c2sccc2n1 | 14.6µM* | -11.3% | 2.4 | 14.6µM* | -29.2%
COc1ccc(CNCc2cc(C)c(OC)cc2C)c(OC)c1 | 14.6µM* | ? | -63.0* | 11.6µM* | ?
Cc1cc2c(cc1C)N(C(=O)CSC1=NCCS1)C(C)(C)c1ssc(=S)c1-2 | ? | -28.5% | -50.1* | ? | ?
CN(Cc1ccccc1)c1ncnc2sccc12 | ? | -26.9% | -3.0 | 11.6µM* | ?
OCC[C@@H]1C[C@H](O)[C@@H](O)[C@]2(Cc3ccccc3CCO2)O1 | -5.4% | 24.7% | 2.7 | -17.5% | 11.1%
CC(C)CCn1c2ccccc2c2cc(CC(N)=O)ccc21 | ? | -1.7% | -11.2 | 23.1µM* | ?
CCCN1CCC(NC(=O)CC2C(=O)NCCN2Cc2ccccc2C)CC1 (centres undefined) | 42.5% | 8.0% | 0.0 | 1.8% | 9.2%
COc1ccccc1-c1csc(C(O)(c2ccccc2)C(F)(F)F)n1 (centres undefined) | ? | ? | 8.0 | 18.4µM* | ?
Cc1ccc(S(=O)(=O)N2c3ccccc3CC2C)cc1 (centres undefined) | ? | ? | -3.4 | ? | ?
NS(=O)(=O)c1ccc2nc(NC(=O)Nc3ccccc3F)sc2c1 | ? | 23.2% | ? | 8.2µM* | -2.6%
C#C[C@]1(O)CCC2C3CCC4=CC(=O)CC[C@@H]4C3CC[C@@]21C (some centres undefined) | ? | 11.8% | 8.1 | -26.5% | -0.5%
O=C(NNC(=O)C1COc2ccccc2O1)c1ccccc1O (centres undefined) | ? | -0.2% | 5.1 | 16.4µM* | -0.2%
Cc1ccc(C(=O)CC(=O)c2ccccc2C)c(O)c1 | 2.59µM* | ? | 66.5 | 2.31µM* | ?
COc1cc(C(=O)Nc2ccc(S(=O)(=O)N(C)c3ccccc3)cc2)cc(OC)c1OC | 16.4µM* | -1.8% | ? | ? | -13.0%
CCN(C(=O)COC(=O)c1ccc2c(c1)OCO2)c1ccc(F)cc1 | ? | 0.0% | -8.9 | -0.8% | 0.1%
Cc1cccc(/C=C/c2nc3ccccc3c(=O)n2Cc2ccccc2)c1 | ? | ? | -69.9* | ? | ?
Cc1ccc(C(=O)OCC(=O)N2CCCCCC2)c(O)c1 | -7.9% | -1.5% | 5.2 | -9.1% | 1.7%
Cc1cccnc1NC(=O)c1ccccc1NC(=O)C(C)(C)C | -15.0% | 10.2% | 0.1 | 18.2% | 12.6%
CCN1C[C@@H]2[C@@H]3C(=O)N(C)C(=O)[C@@H]3[C@](Cc3ccccc3)(C(=O)OC)N2C1=NCc1ccccc1 | 0.3% | 2.1% | 21.7 | -3.7% | 4.3%
Cc1c(NC(=O)c2cc3nc(-c4ccc(Cl)cc4)cc(C(F)(F)F)n3n2)c(=O)n(-c2ccccc2)n1C | ? | 11.7% | -7.6 | ? | 15.0%
CC(C)(C)c1cc(N2CCOCC2)n2ncc(-c3ccc(Cl)cc3)c2n1 | ? | ? | -0.7 | 13µM* | 5.1%
CC1CCN(C(=S)NC(=O)c2cccs2)CC1 | ? | -1.7% | 33.4 | ? | -28.1%
SMILES | TDP1 cell CPT | HT1080NT lethal | IL-1B inflam inh | TDP1 cell noCPT | HT1080 IDH1KD tx
O=C(O)c1cccc(-c2csc(C(O)(c3ccccc3)C(F)(F)F)n2)c1 (centres undefined) | 2.1% | 17.3% | -8.7 | -5.7% | 5.3%
CCn1ccc(=N)cc1 | -18.4% | 7.1% | 12.3 | 4.3% | 7.1%
CCN(N=O)c1ccc(/C=C/c2ccnc3ccccc23)cc1 | 6.31µM* | . | . | 6.31µM* | .
O=C(O)c1ccccc1-c1ccccc1C(=O)NNc1ccc([N+](=O)[O-])cc1 | -14.6% | 1.9% | 9.2 | -12.0% | -3.1%
Cc1nn2c(C)c(C(=O)NC(C)(C)C)cnc2c1-c1ccc(F)cc1 | -8.3% | . | . | -22.3% | .
Cc1cc(Cl)c2oc(C(=O)N(C)CCc3cnn(C)c3)c(C)c2c1 | 18.4µM* | -2.2% | 21.3 | -4.9% | 8.0%
O=c1c(-c2cccs2)nc2cnc(N3CCOCC3)nc2n1Cc1cccs1 | -15.5% | . | . | -8.3% | .
O=C(NC1CCCCC1)c1ccc2ccccc2c1 | -19.8% | -2.0% | -16.9 | ? | -8.7%
CC(=O)c1cc2c(cc1NC(=O)C1CCC1)OCO2 | 25.4% | 24.4% | 15.6 | -12.1% | 20.4%
COc1ccc(/C=C/c2ccnc3ccccc23)cc1 | 11.2µM* | . | . | 31.6µM* | .
CC1CCCC(CC(N)=O)CC1 (centres undefined) | 13.8% | -3.3% | -0.6 | 9.3% | 10.3%
CCN(Cc1ccccc1)C(=O)CCc1c(C)nc2c(c(C)nn2-c2ccc(C)c(C)c2)c1C | 3.6% | . | . | 15.1% | .
Cc1cc(C)cc(-n2ccnc2SCC(=O)Nc2ccc(C)c(Cl)c2)c1 | 16.4µM* | . | . | 18.4µM* | .
O=C(Nc1ccccc1)c1ccc(S(=O)(=O)NCc2cccnc2)cc1 | -50.4% | -25.5% | 9.2 | ? | -16.0%
Cn1cc([N+](=O)[O-])c(C(=O)Nc2cc(Oc3ccccc3)cc([N+](=O)[O-])c2)n1 | -8.6% | 18.4µM* | -14.7 | -24.3% | 6.51µM*
COC(=O)c1c(C(=O)OC)c(-c2ccc(C)cc2)n2c1CS(=O)(=O)C2 | -25.6% | -3.2% | 15.4 | ? | -4.1%
Cc1cccc(N2CCN(C(=O)c3ccc(S(=O)(=O)N(C)c4ccccc4)cc3)CC2)c1C | 5.8µM* | ? | -17.6 | 4.61µM* | 7.31µM*
CCOC(=O)c1c(-c2cccs2)csc1NC(=O)CC(C)C | 18.4µM* | 5.4% | -2.9 | 20.6µM* | -7.2%
Cc1cc(/C=N/NC(N)=S)c(C)n1-c1ccc(Cl)cc1 | 11.6µM* | -21.4% | 26.8 | 18.4µM* | -19.8%
COc1ccc(CNC(=O)c2cccc3c(-c4cccnc4)coc23)cc1OC | 1.16µM* | ? | -20.4 | 1.46µM* | ?
Fc1ccc(-c2n[nH]c(=S)n2/N=C/c2c[nH]c3ccccc23)cc1 | 7.31µM* | 2.9% | 4.7 | 6.51µM* | -6.7%
CC(=O)Nc1ccc(OC(=O)c2ccccc2O)cc1 | 0.581µM* | . | . | ? | .
